# HCV inh = blocks hepatitis C virus. 340,000 compounds, 3.4% hits. Potency, µM (doses to about 41.8 µM), for the others: top-dose activity change, negative = inhibition, actives largely listed as inhibitors. Huh7.5.1 HCVcc-Cre infection, luciferase reporter, 44 h; note: potency is the fitted concentration of half-maximal effect
#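 Compounds are dispensed onto cells plated 4 h earlier at 1,000 per well, with HCVcc-Cre virus (about 0.5 moi) added next. Following 44 h of culture, luminescent signal is measured for 15 sec after 15 min with substrate at room temperature.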
# Pf growth 96h = P. falciparum growth inhibition at 96 hours; P. falciparum luciferase reporter growth, 96 h; Potency, µM (top dose mostly 28.7 µM), for the others: at the highest dose activity change, negative = inhibition, actives largely listed as inhibitors; 320,000 compounds, 6.9% hits; note: potency is the fitted concentration of half-maximal effect
#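 Erythrocytes infected with luciferase-expressing P. falciparum were dispensed at 2% hematocrit and 0.05% parasitemia (final), then incubated with compounds 96 hours at 37 C in 5% CO2. Luminescence after detection reagent addition reported growth.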
# HCMV antiviral = human cytomegalovirus inhibition; 410,000 compounds, 4.5% hits; activity change, negative = inhibition, % at 57.5 µM; HFF cells, HCMV-luciferase reporter, 72 h; hits give low values; in the data active = activity change below about -60%; inconclusive = no clear call, values can overlap the other calls; inactive = above about -39%
#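 Compounds were evaluated in HFFs infected with an HCMV luciferase reporter virus (MOI 1 PFU/cell). Luciferase in lysates collected 72 h post infection served as the replication measure.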
# Pf growth 48h = inhibits P. falciparum growth in the first generation, 48 h; Potency, µM (highest dose often 28.7 µM), for inactives: at the top dose activity change, negative = inhibition, usual class: inhibitors; 310,000 compounds, 5.9% hits; P. falciparum luciferase growth in erythrocytes, 48 h; note: potency is the fitted concentration of half-maximal effect
#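 Erythrocytes infected with P. falciparum carrying an integrated firefly luciferase reporter (2% hematocrit, 0.1% parasitemia final) were exposed to compounds in RPMI 1640 with 0.5% Albumax at 37 C, 5% CO2. Growth inhibition was scored as reduced luminescence.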
# Active calls of the source: *; i = inactive; u = inconclusive; x = no result shown; [ ] = another dose, or the depositor's remark. Most compounds without a hit are left out; they make up all but 13% or so of the library. Unless noted, calls come from the whole dose curve; as a rule, active = well fitted inhibition curve with a large enough effect; inconclusive = small, poorly fitted or top-dose-only effect, or another doubt; inactive = no such curve, though single readings can be large or run the other way. % is set by controls: 0 for no effect and ±100 for the full control effect.
SMILES,HCV inh,Pf growth 96h,HCMV antiviral,Pf growth 48h
O=C(O)c1ccc(CNCc2ccc(Cl)cc2Cl)cc1,-8%,x,22,-3%
Cc1ccc(Nc2nc3ccc(C)cc3nc2-n2nc(C)cc2C)c(C)c1,x,x,-2,x
Cc1ccc(NC(=O)Cn2c(=O)n(CCc3ccccc3)c(=O)c3sc4ccccc4c32)cc1C,x,x,15,x
CSc1c2c(nc3ncnn13)CCC2,2%,9.3µM*,-38,u
Cc1cc(CSc2ccccc2)ccc1NC(=O)c1ccc(C)c([N+](=O)[O-])c1,-28%,12%,-36,6%
Cc1noc(NC(=O)c2ccc(Cl)cc2)c1Cl,7%,-13%,1,-27%
COC(=O)c1cc2sc(C)cc2n1CC(=O)Nc1ccc(C)c(C)c1,x,x,-27,x
Cc1ccc(Cl)cc1N1CCN(C(=O)c2sc3nc4n(c(=O)c3c2C)CCC4)CC1,x,x,-4,x
COC(=O)C1=CN(c2ccc3c(c2)OCO3)C(N)=C(C#N)C1c1cccc(F)c1 (stereo unspecified),x,x,-11,x
O=C(Nc1nc(-c2ccc(Cl)s2)cs1)c1ccccc1,u,9.3µM*,6,x
Cc1nn(CCC#N)c(C)c1Oc1ccccc1O,6%,-9%,-10,69%
CCn1c(/C=N/n2cnnc2)nc2ccccc21,13%,3%,78,x
CC(=O)NC1=NN(C(C)=O)C(C)(c2ccc3ccccc3c2)S1 (stereo unspecified),-3%,69%,40,2.9µM*
Cc1c(C(=O)N(Cc2ccc(N(C)C)cc2)Cc2ccco2)oc2cc(Br)ccc12,x,x,26,x
N#Cc1ccccc1Cn1c(=O)n(-c2cccc(C(F)(F)F)c2)c(=O)c2sccc21,x,x,5,x
CCC(C)NCCOCCOc1ccc(Cl)cc1Br (stereo unspecified),35µM*,62%[5.75 µM],-23,u
CCSc1ccc(C(=O)Nc2cccc(C)n2)cc1[N+](=O)[O-],u,2%,44,64%
O=C(Cn1nc(Br)nc1Br)c1ccccc1,29%,u,33,u
COc1cc(NC(=O)c2cc(C)on2)cc(C(=O)Nc2cccc(C(F)(F)F)c2)c1,u,u,8,u
CC1(C)CC(CC(=O)Nc2ccc([N+](=O)[O-])cc2)C(=O)O1 (stereo unspecified),-5%,u,-6,43%
Cc1nc(N2CCN(c3ccccn3)CC2)c2c(C)c(C(=O)N3CCN(c4ccccc4F)CC3)sc2n1,32µM*,24%,14,8.3µM*
Cc1cc(=O)oc2ccc(OCC(=O)N(Cc3ccc(F)cc3)Cc3ccco3)cc12,3.2µM*,u,-16,10µM*
CCn1ccnc1CN(C)Cc1cn(-c2ccc(C)cc2)nc1-c1cccc(C)c1,-16%,u,-22,6.6µM*
Cc1ccccc1C(=O)n1nc(-c2cccnc2)nc1NCc1ccc(F)cc1,x,x,-5,x
COc1ccc(-n2nnnc2SCC(=O)c2cccc(OC)c2)cc1,3%,u,36,9%
SMILES,HCV inh,Pf growth 96h,HCMV antiviral,Pf growth 48h
CCOc1ccc(NC(=O)CC2C(=O)N(c3ccccc3)C(=O)N2CCc2sccc2C)cc1 (stereo unspecified),x,x,-2,x
COc1cccc(-n2c(=O)c3c(C)c(C)sc3n(Cc3ccccc3C#N)c2=O)c1,x,x,1,x
O=C(O)c1cc([N+](=O)[O-])ccc1Nc1ccccc1,13%,10µM*,-36,13%
Cc1ccc2c(c1)c1nc3ccccc3nc1n2CCN1CCOCC1,13µM*,x,-14,18%
FC(F)(F)c1cccc(NC(=S)Nc2cccc(NC(=S)Nc3cccc(C(F)(F)F)c3)n2)c1,10µM*,u,u,12µM*
COc1cc(C)ccc1Oc1ncnc(N)c1[N+](=O)[O-],7%,u,41,4%
Cc1ccc(Cl)cc1NC(=O)N(C)CCOC(=O)Nc1cccc(Cl)c1,x,x,-9,x
Cc1cccc(N2CCN(c3ncnc4c3nc3n4CCCCC3)CC2)c1C,x,x,-28,x
COc1cc2c(cc1OC)C1=NC(=O)CN1C(SCc1ccccc1C)=N2,u,12µM*,u,u
CN(C)S(=O)(=O)c1cccc(C(=O)Nc2cc(Cl)cc(Cl)c2)c1,11µM*,x,-8,-72%
COc1cccc(CN(Cc2cccnc2)S(=O)(=O)c2ccc(-n3cnnn3)c(C)c2)c1OC,-23%,x,-5,12µM*
COc1cc2c(C(=O)N3CCN(C)CC3)c(C)n(C)c2cc1Br,-16%,i,3,97%
Cc1cc(C)cc(NC(=O)CSCc2cc(=O)c3ccc(C)c(C)c3[nH]2)c1,x,x,14,x
COc1ccccc1-c1cc2c(Nc3ccc(NC(C)=O)cc3)nccc2[nH]1,x,x,-5,x
CN(C(=O)CSc1ncnc2sccc12)C1CCCCC1,-3%,59%,-10,89%
Cn1c(=O)c2c(nc(NCCc3ccccc3)n2CC(=O)NCCc2ccccc2)n(C)c1=O,-12%,13µM*,75,-10%
O=C(CSc1nc2ccc(Nc3nc(N4CCOCC4)nc(N4CCOCC4)n3)cc2s1)Nc1ccccc1Cl,u,2.6µM*,x,12µM*
CCC(C)Nc1nc(N)c([N+](=O)[O-])c(Nc2ccccc2OC)n1 (stereo unspecified),13µM*,10µM*,u,12µM*
Cc1cc(OC(F)F)ccc1NC(=O)Nc1ccc([N+](=O)[O-])cc1,u,u,-79*,u
COP(=O)(OC)SCn1c(=O)oc2cc(Cl)cnc21,x,x,16,x
COc1cccc(NC(=O)C(Sc2nnc(Nc3ccccc3C)s2)c2ccccc2)c1 (stereo unspecified),u,6.6µM*,-32,u
Cc1ccccc1CN1C(=O)c2ccccc2S(=O)c2ccc(C(=O)NCc3ccc4c(c3)OCO4)cc21 (stereo unspecified),x,x,-15,x
CCOC(=O)c1sc(NC(=O)CN2C(=O)NC3(CCCCCCC3)C2=O)c(C(=O)OCC)c1C,-7%,9.3µM*,-9,8.3µM*
CC(C)n1cnc2c(N(C)c3ccccc3)nc(N(CCN(C)C)Cc3ccccc3)nc21,u,0.93µM*,-11,4.7µM*
CC(=O)N1CCc2c(sc3c2c(=O)n(Cc2ccccc2)c(=O)n3CC(=O)NCC2CCCO2)C1 (stereo unspecified),-6%,15%,29,0.37µM*
SMILES,HCV inh,Pf growth 96h,HCMV antiviral,Pf growth 48h
CCN(CC)c1ccc(N)cc1S(=O)(=O)Nc1ccccc1OC,-13%,11%,u,-6%
CCN(c1ccccc1)S(=O)(=O)c1ccc(Cl)c(C(=O)N2CCCC2)c1,-19%,u,-31,-11%
Oc1ccc(Cl)cc1CNCc1ccc(F)cc1,14%,5.2µM*,-18,5.2µM*
C=CCCC(=O)Nc1nc(C)c(-c2csc(Nc3cc(Cl)ccc3OC)n2)s1,u,u,-29,u
CCOc1ccc(C2=CC(c3cc(Br)ccc3F)n3ncnc3N2)cc1Cl (stereo unspecified),x,x,-2,x
COc1ccc(NC(=O)NCCN2C(=O)C3C4C=CC(C4)C3C2=O)cc1 (stereo unspecified),0%,12µM*,118,94%

# From PubChem BioAssay
